Only some compounds are listed: those with a hit (about 3% of all), similar ones and a draw of the others.
LMP1 NFkB inh – reduces LMP1-driven NF-kappaB luciferase signal | AID 504558 | actives 0.69% (n = 350,000) | inhibition, % at 12.5 µM | LMP1-induced NF-kappaB luciferase reporter cells, luminescence; in the data active = inhibition above about 41%;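 also: 0% = neutral control wells and 100% = reference inhibitor control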
Peg3 promoter – Peg3 promoter activity inhibition. HeLa PEG-Prom luciferase reporter, luminescence, overnight. inhibition, % at 20 µM. actives 1.7% (n = 360,000). AID 588405;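 active = inhibition of at least 50% at 20 µM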
CF NFkB inh – cystic fibrosis NF-kB activation inhibition. AID 588850. actives 0.86% (n = 360,000). inhibition, % at 5 µM. KKLEB NF-kB-GFP reporter, PAF-induced, GFP fluorescence overnight;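 active = at least 50% inhibition at 5 µM, scaled per plate between neutral and stimulator controls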;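 also: PAF is a Pseudomonas aeruginosa culture filtrate used as stimulus; plate controls were PAF-stimulated DMSO wells for no effect and unstimulated DMSO wells for full effect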
MITF TRPM1 inh – MITF TRPM1 promoter inhibition in SK-MEL-5 cells. actives 0.83% (n = 330,000). inhibition, % at 12.5 µM. SK-MEL-5 TRPM1 promoter luciferase, 24 h;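 active = mean inhibition across replicates of 60% or more, whatever share of single replicates reaches that level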
KKLEB cytotox – counter-screen for CF NF-kB inhibitors: cytotoxicity | KKLEB CF airway cells viability, ATPlite luminescence, overnight; hits give low values; cells stimulated with P. aeruginosa culture filtrate | activity change (cytotoxicity), % at 5 µM | actives 0.36% (n = 360,000) | AID 602141;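 active = corrected activity change at or below -50% at 5 µM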
HIF-2a block – inhibitors of HIF-2a | 786-0 RCC cells HIF-2a reporter, luciferase luminescence, overnight | inhibition, % at 18.8 µM | actives 0.72% (n = 360,000);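 active = inhibition of the luminescence signal of 40% or more relative to plate controls, in a single-dose primary screen at 18.75 µM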
CF NFkB conf – CF NF-kB inhibition confirmation, single concentration; KKLEB CF airway cells, PAF-induced NF-kB-GFP fluorescence, overnight; shares compounds with CF NFkB inh; actives 64% (n = 1,300); inhibition, % at 5 µM; in the data active = inhibition above about 40%;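 also: stimulus PAF is a Pseudomonas aeruginosa filtrate and not platelet activating factor; plate controls were DMSO wells with stimulus for no effect and unstimulated DMSO wells for full effect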
Mdm2 MdmX conf – confirmation of inhibitors of human Mdm2/MdmX interaction, set 2. shares compounds with HIF-2a block. SaOS-2 split-luciferase Mdm2/MdmX complementation, luminescence. inhibition, % at 8 µM. actives 99% (n = 740);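 active = mean inhibition of the luminescence signal across two replicates at or above 26 percent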
Target sequence (O15151 whole entry, looked up): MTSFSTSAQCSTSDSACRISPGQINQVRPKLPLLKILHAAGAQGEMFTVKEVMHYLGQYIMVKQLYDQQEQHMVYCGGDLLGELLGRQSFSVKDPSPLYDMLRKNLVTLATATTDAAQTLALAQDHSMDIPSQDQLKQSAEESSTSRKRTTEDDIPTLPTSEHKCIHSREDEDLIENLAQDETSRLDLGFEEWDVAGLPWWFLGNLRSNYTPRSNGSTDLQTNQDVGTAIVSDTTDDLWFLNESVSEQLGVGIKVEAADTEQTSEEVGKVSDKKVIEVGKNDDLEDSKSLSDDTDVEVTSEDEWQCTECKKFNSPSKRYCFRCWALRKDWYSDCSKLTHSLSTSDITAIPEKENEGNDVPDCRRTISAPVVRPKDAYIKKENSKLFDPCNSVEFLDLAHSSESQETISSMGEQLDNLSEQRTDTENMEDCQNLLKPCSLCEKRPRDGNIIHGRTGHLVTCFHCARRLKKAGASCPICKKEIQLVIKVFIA
Target sequence (Q00987 whole entry, looked up): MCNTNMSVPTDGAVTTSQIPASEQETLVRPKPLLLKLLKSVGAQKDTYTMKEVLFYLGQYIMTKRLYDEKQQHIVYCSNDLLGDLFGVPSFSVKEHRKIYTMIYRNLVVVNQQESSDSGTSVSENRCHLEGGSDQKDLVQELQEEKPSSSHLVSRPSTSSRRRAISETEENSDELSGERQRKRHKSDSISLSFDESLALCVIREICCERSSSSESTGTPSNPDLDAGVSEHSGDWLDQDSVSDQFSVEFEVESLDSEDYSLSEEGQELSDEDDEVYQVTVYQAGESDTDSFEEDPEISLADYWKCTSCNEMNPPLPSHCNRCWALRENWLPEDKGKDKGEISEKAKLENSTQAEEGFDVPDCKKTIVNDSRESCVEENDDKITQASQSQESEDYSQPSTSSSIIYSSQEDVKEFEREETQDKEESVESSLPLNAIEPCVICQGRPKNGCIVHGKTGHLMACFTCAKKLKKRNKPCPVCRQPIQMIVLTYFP
HIF-2a conf – HIF-2a inhibition, single concentration confirmation | shares compounds with HIF-2a block | 786-0 RCC cells, HIF-2a luciferase reporter luminescence, overnight | inhibition, % at 18.8 µM | actives 56% (n = 1,800);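 active = mean inhibition across four replicates of at least 40 percent at the single tested concentration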
HIF-1a cs – counter-screen for HIF-2a inhibitors: HIF-1a inhibition in MiaPaCa-2 cells | shares compounds with HIF-2a block | MiaPaCa-2 HIF-1a luciferase reporter, desferoxamine, overnight | inhibition, % at 18.8 µM | actives 72% (n = 1,800);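 active = mean inhibition of the reporter signal across four replicates at the single tested dose of 50% or more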
An asterisk follows results filed as active; · = not tested or not shown.

SMILES	LMP1 NFkB inh	Peg3 promoter	CF NFkB inh	MITF TRPM1 inh	KKLEB cytotox	HIF-2a block	CF NFkB conf	HIF-2a conf	HIF-1a cs	others
CCOC(=O)CSc1nc(C)cc(C)c1C#N	2.7	-22.6	7.1	6.3	-1.5	-7.7	·	·	·
COc1ccccc1CN1CCNC(=O)C1CC(=O)N(C)C1CCOCC1 (configuration not stated)	5.9	5.0	-17.2	·	10.9	4.4	·	·	·
Cc1ccc2c(c1)c1ccc3c(c1n2C)C(=O)C=CC3=O	-69.0	107.4*	-1.9	92.8*	-3.3	78.8*	·	·	·	Mdm2 MdmX conf=101.7*
O=C(COC(=O)c1cc(S(=O)(=O)N2CCOCC2)ccc1F)Nc1ccccc1C(F)(F)F	4.5	5.7	-26.9	·	6.7	8.6	·	·	·
CC1(C(=O)NC2CCCCC2)CCC(=O)N1C1CCN(Cc2ccccc2)CC1 (configuration not stated)	·	4.0	-11.6	·	-0.6	9.1	·	·	·
O=C(OCC(=O)N1CCCC1=O)c1nc(Cl)c(Cl)c(Cl)c1Cl	-32.2	82.1*	60.2*	53.3	-0.2	7.6	-19.7	·	·
COc1ccc(NC(=O)CSc2c3c(nc4ccccc24)CCCC3)c(OC)c1	12.2	5.2	30.9	14.1	-6.5	47.0*	·	9.5	91.4*
Nc1nc2c(ncn2[C@@H]2O[C@H](CNS(=O)(=O)C3CC3)[C@@H](O)[C@H]2O)c(=O)[nH]1	·	8.3	-12.7	·	0.8	0.8	·	·	·
Cc1ccc(S(=O)(=O)N2CCCCC2)cc1NC(=O)Cn1ncc(Cl)c(Cl)c1=O	-31.2	109.3*	103.7*	100.5*	-88.9*	94.2*	·	99.2*	103.7*	Mdm2 MdmX conf=102.7*
Cc1ccc2oc(=O)c3cnn(CC(=O)Nc4cc(-c5cccc(F)c5)no4)c3c2c1	0.0	19.7	52.9*	·	-42.3	-0.7	16.4	·	·
CC(O)(c1ccc(F)c(F)c1)c1nc(-c2cccc3cccnc23)cs1 (configuration not stated)	·	14.6	-18.4	·	-0.9	17.4	·	·	·
FC(F)(F)c1cccc(Cn2c3[n+](c4ccc(C(F)(F)F)cc42)CCCCC3)c1	5.9	-6.2	-10.0	-1.1	5.1	14.1	·	·	·
Cc1ccc2c(c1)C(=O)C(=O)N2Cc1ccc(Br)cc1	0.8	-25.8	61.5*	16.8	-21.5	-8.3	80.8*	·	·
CSc1nc(C2CC2)cc(-c2cccs2)c1C#N	3.7	56.9*	93.7*	21.7	-62.8*	51.1*	·	35.4	32.4
CCCn1c2c(c(=N)c3c1CCC3)CCCC2	19.3	14.4	6.2	7.5	2.7	19.1	·	·	·
CCOC(=O)[C@]12CCC=C1N(Cc1ccco1)C(=O)[C@H](CC(=O)NCCCOC)C2	·	·	·	·	·	6.8	·	·	·
Oc1cccc(-c2ccc3nccn3c2)c1	·	-63.7	18.8	·	5.7	-66.2	·	·	·
c1ccc2c(c1)Nc1cc3ccccc3cc1O2	-3.4	-135.2	-17.6	-35.7	-0.5	-133.3	·	·	·
O=C1[C@H](Cc2ccccc2)NCCCC[C@H](c2ccc(Cl)cc2)N1Cc1ccccc1	10.2	32.2	59.2*	1.5	-37.6	16.0	39.0	·	·
COc1cccc(OC2(C)CCN(Cc3cccn3-c3nccs3)C2)c1 (configuration not stated)	·	6.4	9.7	·	3.5	18.6	·	·	·
C=CCN(CC=C)c1cnn(-c2nc3ccccc3[nH]2)c(=O)c1Cl	2.1	-180.5	9.1	-60.2	-9.2	-206.5	·	·	·
